Test results reported in PubChem BioAssay (NCI).
Where “and” joins values, the source holds several entries; their conditions need not be identical. Equal entries are not always repeated. About 83,000 compounds went through this panel and 20% of them were active in at least one assay; those are over-represented in the sample as a whole.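 In brief: 96-well plates, 48 h treatment, single concentration, percent growth endpoint.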 A number with no mark means an inactive call. Calls of active or inactive are those of the source. The calls were made as follows: active = growth percent below 10; inactive = the rest.

The compounds below were run on EKVX NSCLC (assay: NCI-60 one-dose screen, 48 h (100 = growth as untreated, 0 = no growth, -100 = all killed)). Conditions: 10 µM.
For `C/C1=C\[C@H](C)C[C@H](C)OC(=O)C[C@H](c2ccc(O)cc2)NC(=O)[C@@H](Cc2c(Br)[nH]c3ccccc23)N(C)C(=O)[C@H](C)NC(=O)[C@@H](C)C1`, the growth was -23.6% (active). `CC1CCC2(OC1)OC1C(O)C3C4CCC5CC(OC6OC(CO)C(OC7OC(CO)C(O)C(OC8OCC(O)C(O)C8O)C7OC7OC(CO)C(O)C(OC8OC(CO)C(O)C(O)C8O)C7O)C(O)C6O)C(O)CC5(C)C4CCC3(C)C1C2C` (centres undefined) was tested, and the growth was -17.2% (active). In the case of `[Cl][Hg][c]1ccc2ccccc2c1`, the growth is reported as -48.6% (active). For `O=[N+]([O-])c1cc[n+]([O-])c2ccccc12`, the growth was -3.54% (active). Work on `[O-][n+]1ccccc1S` yielded a growth of 72.7%. `Cc1cc([N+](=O)[O-])c2ccccc2[n+]1[O-]` showed a growth of 89.4%. With `CC/C(=C/c1ccc(OC)cc1)[N+](=O)[O-]` the growth was 78%. `Oc1c(I)cc(I)cc1I` showed a growth of 108%. Compound `COC(=O)C1C(O)C(C)C(O)C(C)/C=C\C=C(C)C(=O)Nc2c(C)c(OC(C)=O)c3c(c2O)C(=O)C(C)=C2OCOC(=C23)C(C)=CC(C)(O)C(O)C(C)C1O` (centres undefined) has a growth of 110%. `Cn1c(O)c(N=O)c(=O)n(C)c1=O` was tested, and the growth was 110% and 107%. With `CC(C)C1(NC(=O)C2CC3c4cccc5[nH]cc(c45)CC3N(C)C2)OC2(O)C3CCCN3C(=O)C(Cc3ccccc3)N2C1=O` (centres undefined) the growth was 98.8%. `COC(C(=O)C(O)C(C)O)C1Cc2cc3cc(OC4CC(OC(C)=O)C(OC5CC(O)C(OC)C(C)O5)C(C)O4)cc(O)c3c(O)c2C(=O)C1OC1CC(OC2CC(OC3CC(C)(O)C(OC(=O)C(C)C)C(C)O3)C(O)C(C)O2)C(O)C(C)O1` (centres undefined) was tested, and the growth was -16% (active). For `C=NCC#N`, the growth was 115%. With `CC(=O)[O][Hg][c]1c(C)c(C)cc(C)c1C` the growth was -62.9% (active). `[Cl][Hg][c]1ccc(Cl)s1` was tested, and the growth was -18.7% (active).

The compounds below were run on SN12C renal in the same assay as above. Conditions: 10 µM.
With `COc1ccccc1[As]=[As]c1ccccc1OC` (centres undefined) the growth was -83.3% (active). `O=S(=O)(F)c1ccc(Cl)cc1` gave a growth of 105%. For `C/C1=C\[C@H](C)C[C@H](C)OC(=O)C[C@H](c2ccc(O)cc2)NC(=O)[C@@H](Cc2c(Br)[nH]c3ccccc23)N(C)C(=O)[C@H](C)NC(=O)[C@@H](C)C1`, the growth was 14.2%. For `CC1CCC2(OC1)OC1C(O)C3C4CCC5CC(OC6OC(CO)C(OC7OC(CO)C(O)C(OC8OCC(O)C(O)C8O)C7OC7OC(CO)C(O)C(OC8OC(CO)C(O)C(O)C8O)C7O)C(O)C6O)C(O)CC5(C)C4CCC3(C)C1C2C` (centres undefined), the growth was -26.9% (active). For `[Cl][Hg][c]1ccc2ccccc2c1`, the growth was -67.1% (active). With `COc1cc(/C=C(/C)[N+](=O)[O-])ccc1O` the growth was 27.5% and 23.2%. With `O=[N+]([O-])c1cc[n+]([O-])c2ccccc12` the growth was -27.5% (active). For `[O-][n+]1ccccc1S`, the growth was 58.7%. For `NNc1ccccc1`, the growth was 97.3%. Work on `O=C1CCC(=O)N1SC(Cl)(Cl)Cl` yielded a growth of 102%. In the case of `Cc1cc([N+](=O)[O-])c2ccccc2[n+]1[O-]`, the growth is reported as -5.98% (active) and -21.1% (active). For `CC/C(=C/c1ccc(OC)cc1)[N+](=O)[O-]`, the growth was -43.7% (active). With `COc1cc(/C=C\[N+](=O)[O-])ccc1O` the growth was 67.3% and 94.1%. `Oc1c(I)cc(I)cc1I` showed a growth of 97.2%. `COC(=O)C1C(O)C(C)C(O)C(C)/C=C\C=C(C)C(=O)Nc2c(C)c(OC(C)=O)c3c(c2O)C(=O)C(C)=C2OCOC(=C23)C(C)=CC(C)(O)C(O)C(C)C1O` (centres undefined) showed a growth of 94.9%. For `COC1CC2C=C(C)/C=C/C=C/C(=O)NC(c3ccccc3)C/C=C/CCC(O)CC(=O)C2=C1O` (centres undefined), the growth was -84.9% (active). In the case of `C=C1C(=O)O[C@@H]2C[C@@H](C)[C@@H]3C=CC(=O)[C@@]3(C)[C@@H](O)[C@H]12`, the growth is reported as 9.98% (active). `CC12OOC(c3ccccc31)c1c2ccc2ccccc12` (centres undefined) was tested, and the growth was 94.4%. For `Cn1c(O)c(N=O)c(=O)n(C)c1=O`, the growth was 108% and 94.7%. With `CC(C)C1(NC(=O)C2CC3c4cccc5[nH]cc(c45)CC3N(C)C2)OC2(O)C3CCCN3C(=O)C(Cc3ccccc3)N2C1=O` (centres undefined) the growth was 99.4%. With `C#CC1(O)CCC(C(C)(C)C)CC1` (centres undefined) the growth was 104%. In the case of `O=[N+]([O-])/C=C/c1ccc(Cl)cc1[N+](=O)[O-]`, the growth is reported as 63.2%. In the case of `COC(C(=O)C(O)C(C)O)C1Cc2cc3cc(OC4CC(OC(C)=O)C(OC5CC(O)C(OC)C(C)O5)C(C)O4)cc(O)c3c(O)c2C(=O)C1OC1CC(OC2CC(OC3CC(C)(O)C(OC(=O)C(C)C)C(C)O3)C(O)C(C)O2)C(O)C(C)O1` (centres undefined), the growth is reported as 5.41% (active). With `COC12c3c(C)cc(O)c4c(=O)occ(c34)C(=O)C1C13COC(=O)c4c(O)cc(C)c(c41)C(=O)C2C3OC(C)=O` (centres undefined) the growth was 102%. For `[Cl][Sn]([c]1ccccc1)([c]1ccccc1)[c]1ccccc1`, the growth was -28.9% (active). With `C=NCC#N` the growth was 99.9% and 99.6%. In the case of `CC(=O)[O][Hg][c]1c(C)c(C)cc(C)c1C`, the growth is reported as -13.8% (active). In the case of `[Cl][Hg][c]1ccc(Cl)s1`, the growth is reported as 34.1%. For `COc1ccc(/C=C(\C)[N+](=O)[O-])cc1OC`, the growth was 39.9%.
